# Results taken from the supplement of paper PMC11001985.
# Compound: C#CCNC(=O)CCSSCCC(=O)NCCc1ccc(C=O)c(C=O)c1
# Experiment: lysine labeling ratio R10:1 (500 µM / 50 µM probe), SILAC-ABPP in living cells; higher = lower intrinsic lysine reactivity toward the probe, active = 2 or less
# Conditions: HeLa; probe concentrations 500 vs 50 µM
# In short: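 Living SILAC light and heavy HeLa cells in PBS at room temperature were treated with an alkyne-tagged, disulfide-linked lysine probe at 50 µM or 500 µM, with forward and reverse label swaps. The mixed lysates were clicked to biotin-azide, digested with trypsin, captured on neutravidin, released with DTT, alkylated and run by LC-MS/MS on a TIMS-TOF Pro. R for each lysine is the filtered median high-probe/low-probe MS1 peptide ratio, taken again as the median over forward and reverse replicates. Any value above 20 is set to 20.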
# Sequence of UniProt P11717 (P11717 whole entry): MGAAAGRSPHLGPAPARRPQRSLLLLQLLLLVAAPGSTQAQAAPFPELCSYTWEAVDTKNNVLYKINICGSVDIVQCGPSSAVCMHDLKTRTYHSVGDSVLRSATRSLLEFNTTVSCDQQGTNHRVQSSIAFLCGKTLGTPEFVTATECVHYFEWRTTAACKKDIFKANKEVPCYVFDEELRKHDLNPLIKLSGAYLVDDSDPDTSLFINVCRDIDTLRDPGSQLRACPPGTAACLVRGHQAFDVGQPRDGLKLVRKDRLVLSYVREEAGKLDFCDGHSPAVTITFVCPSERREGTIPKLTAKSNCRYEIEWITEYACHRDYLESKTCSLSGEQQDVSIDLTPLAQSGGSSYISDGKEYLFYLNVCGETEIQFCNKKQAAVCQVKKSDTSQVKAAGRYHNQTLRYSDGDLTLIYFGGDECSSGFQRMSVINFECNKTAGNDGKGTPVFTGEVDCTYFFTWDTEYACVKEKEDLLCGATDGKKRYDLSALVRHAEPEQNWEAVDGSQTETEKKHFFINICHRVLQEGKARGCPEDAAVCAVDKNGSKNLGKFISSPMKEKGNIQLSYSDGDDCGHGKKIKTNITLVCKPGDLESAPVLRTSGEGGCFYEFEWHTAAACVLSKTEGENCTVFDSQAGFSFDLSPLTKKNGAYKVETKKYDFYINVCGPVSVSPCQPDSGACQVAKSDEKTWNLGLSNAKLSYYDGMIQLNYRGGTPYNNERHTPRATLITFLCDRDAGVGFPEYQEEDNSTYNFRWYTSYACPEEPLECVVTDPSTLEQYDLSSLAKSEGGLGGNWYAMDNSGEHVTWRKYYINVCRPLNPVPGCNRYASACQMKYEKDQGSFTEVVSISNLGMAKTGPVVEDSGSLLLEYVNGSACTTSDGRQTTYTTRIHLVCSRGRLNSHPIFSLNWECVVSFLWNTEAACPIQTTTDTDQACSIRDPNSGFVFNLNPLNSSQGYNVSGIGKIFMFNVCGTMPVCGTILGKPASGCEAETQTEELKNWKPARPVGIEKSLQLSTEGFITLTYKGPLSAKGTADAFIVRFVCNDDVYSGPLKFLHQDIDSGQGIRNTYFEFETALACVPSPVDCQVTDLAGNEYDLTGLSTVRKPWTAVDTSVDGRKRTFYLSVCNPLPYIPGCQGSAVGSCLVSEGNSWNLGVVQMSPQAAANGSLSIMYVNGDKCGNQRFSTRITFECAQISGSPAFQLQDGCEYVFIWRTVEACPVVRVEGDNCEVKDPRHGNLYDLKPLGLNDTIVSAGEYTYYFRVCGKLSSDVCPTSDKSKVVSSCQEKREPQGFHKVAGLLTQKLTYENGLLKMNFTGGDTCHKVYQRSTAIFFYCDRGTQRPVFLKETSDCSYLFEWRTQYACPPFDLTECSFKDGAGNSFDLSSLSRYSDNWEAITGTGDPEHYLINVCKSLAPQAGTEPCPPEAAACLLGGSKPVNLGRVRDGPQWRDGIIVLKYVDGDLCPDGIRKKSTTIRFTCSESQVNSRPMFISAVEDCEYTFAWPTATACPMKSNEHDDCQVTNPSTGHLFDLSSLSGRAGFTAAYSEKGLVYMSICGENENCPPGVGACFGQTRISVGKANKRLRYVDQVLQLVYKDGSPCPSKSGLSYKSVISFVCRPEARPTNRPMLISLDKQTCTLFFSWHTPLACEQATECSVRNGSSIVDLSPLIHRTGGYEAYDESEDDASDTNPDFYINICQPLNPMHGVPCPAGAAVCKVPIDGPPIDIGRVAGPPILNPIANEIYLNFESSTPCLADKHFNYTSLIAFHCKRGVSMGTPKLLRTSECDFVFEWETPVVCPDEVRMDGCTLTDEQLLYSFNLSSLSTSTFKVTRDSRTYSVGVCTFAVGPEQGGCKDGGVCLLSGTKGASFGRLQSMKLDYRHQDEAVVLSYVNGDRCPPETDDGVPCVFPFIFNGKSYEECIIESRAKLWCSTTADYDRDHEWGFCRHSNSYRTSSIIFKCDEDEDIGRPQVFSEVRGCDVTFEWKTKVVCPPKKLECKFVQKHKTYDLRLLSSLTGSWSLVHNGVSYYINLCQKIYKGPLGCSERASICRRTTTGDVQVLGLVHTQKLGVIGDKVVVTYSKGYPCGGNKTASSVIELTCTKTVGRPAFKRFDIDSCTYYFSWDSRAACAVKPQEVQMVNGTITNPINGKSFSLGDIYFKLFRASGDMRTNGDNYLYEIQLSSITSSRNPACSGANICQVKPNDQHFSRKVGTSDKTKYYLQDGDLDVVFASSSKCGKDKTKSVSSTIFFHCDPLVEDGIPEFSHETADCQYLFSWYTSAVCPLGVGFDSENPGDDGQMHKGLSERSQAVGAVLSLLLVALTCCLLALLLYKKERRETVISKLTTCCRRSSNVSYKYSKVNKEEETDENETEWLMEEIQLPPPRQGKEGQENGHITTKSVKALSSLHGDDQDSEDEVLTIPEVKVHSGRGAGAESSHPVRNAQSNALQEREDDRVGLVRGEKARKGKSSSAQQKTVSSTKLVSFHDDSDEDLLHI
# Sequence of UniProt P17844 (P17844 whole entry): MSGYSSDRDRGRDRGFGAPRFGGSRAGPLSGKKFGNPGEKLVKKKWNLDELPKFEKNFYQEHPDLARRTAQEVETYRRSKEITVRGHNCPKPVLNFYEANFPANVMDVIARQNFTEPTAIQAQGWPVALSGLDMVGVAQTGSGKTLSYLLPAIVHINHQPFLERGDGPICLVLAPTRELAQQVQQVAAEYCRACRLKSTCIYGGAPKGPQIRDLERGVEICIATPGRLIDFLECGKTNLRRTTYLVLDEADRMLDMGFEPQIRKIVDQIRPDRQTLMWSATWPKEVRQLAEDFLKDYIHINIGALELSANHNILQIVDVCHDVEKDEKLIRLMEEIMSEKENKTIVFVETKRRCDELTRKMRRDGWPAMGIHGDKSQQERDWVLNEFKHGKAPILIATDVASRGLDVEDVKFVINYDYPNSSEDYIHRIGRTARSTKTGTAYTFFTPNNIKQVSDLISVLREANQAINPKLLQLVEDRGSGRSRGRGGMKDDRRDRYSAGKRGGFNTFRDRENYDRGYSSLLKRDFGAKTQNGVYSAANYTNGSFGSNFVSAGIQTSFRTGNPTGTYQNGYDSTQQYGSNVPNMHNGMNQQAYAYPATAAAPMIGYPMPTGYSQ
# Sequence of UniProt Q99623 (Q99623 whole entry): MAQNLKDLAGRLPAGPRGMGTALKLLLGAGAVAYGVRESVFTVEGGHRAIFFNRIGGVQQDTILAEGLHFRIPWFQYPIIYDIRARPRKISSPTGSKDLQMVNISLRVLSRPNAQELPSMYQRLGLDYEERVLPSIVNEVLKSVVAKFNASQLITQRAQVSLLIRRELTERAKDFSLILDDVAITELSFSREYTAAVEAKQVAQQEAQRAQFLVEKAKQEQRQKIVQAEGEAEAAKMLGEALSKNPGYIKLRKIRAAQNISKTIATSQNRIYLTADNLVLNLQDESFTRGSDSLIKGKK
# Sequence of UniProt Q9C0C2 (Q9C0C2 whole entry): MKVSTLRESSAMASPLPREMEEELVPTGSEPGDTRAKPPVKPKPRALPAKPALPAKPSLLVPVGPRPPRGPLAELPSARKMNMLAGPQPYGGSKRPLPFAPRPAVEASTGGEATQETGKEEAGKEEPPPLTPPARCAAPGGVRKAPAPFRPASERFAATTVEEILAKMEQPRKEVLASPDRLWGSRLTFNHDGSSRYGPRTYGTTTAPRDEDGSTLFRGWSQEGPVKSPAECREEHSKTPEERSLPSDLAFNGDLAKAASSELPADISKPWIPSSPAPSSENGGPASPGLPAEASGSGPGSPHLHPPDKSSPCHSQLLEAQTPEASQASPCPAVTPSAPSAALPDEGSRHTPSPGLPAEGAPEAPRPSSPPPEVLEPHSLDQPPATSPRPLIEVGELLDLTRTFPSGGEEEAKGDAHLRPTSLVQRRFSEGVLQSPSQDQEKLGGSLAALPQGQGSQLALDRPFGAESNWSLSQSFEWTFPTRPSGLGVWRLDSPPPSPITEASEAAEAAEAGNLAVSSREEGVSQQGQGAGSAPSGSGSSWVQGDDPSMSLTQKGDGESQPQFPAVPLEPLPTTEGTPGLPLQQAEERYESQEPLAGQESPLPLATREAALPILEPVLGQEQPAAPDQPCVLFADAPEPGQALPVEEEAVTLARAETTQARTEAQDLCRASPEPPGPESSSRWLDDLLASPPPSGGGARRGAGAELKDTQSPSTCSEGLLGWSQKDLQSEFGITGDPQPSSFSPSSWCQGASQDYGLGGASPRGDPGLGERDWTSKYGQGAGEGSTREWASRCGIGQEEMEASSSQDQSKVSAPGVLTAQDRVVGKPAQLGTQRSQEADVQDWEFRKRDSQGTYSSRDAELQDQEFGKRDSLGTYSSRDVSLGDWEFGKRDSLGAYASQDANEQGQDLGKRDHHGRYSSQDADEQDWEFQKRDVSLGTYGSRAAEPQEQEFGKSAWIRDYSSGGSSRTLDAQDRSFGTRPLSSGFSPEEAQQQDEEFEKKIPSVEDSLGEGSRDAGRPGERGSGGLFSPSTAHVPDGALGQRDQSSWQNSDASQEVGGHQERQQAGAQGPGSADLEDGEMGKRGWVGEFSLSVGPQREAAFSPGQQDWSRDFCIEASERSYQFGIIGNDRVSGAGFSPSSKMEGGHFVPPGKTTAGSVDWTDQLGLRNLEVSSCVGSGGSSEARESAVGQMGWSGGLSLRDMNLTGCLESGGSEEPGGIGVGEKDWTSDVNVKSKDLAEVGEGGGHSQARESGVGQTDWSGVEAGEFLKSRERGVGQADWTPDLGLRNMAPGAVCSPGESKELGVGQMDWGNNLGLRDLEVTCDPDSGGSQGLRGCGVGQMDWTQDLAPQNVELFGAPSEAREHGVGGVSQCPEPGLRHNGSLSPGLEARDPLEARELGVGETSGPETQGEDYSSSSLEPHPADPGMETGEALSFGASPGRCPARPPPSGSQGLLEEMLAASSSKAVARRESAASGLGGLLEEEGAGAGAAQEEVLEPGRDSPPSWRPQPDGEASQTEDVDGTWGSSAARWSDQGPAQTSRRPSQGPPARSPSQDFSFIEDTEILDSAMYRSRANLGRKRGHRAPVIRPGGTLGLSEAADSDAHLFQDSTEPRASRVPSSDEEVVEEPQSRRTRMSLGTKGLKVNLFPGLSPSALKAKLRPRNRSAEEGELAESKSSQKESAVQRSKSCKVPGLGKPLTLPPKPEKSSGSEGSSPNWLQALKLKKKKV
row,Target,lysine labeling ratio R10:1
1,CLTC (lysine site: K637) (UniProt Q00610),2.63 (inactive)
2,CACNA2D1 (lysine site: K106) (UniProt P54289),3.84 (inactive)
3,CCT2 (lysine site: K82) (UniProt P78371),2.91 (inactive)
4,DDX5 (lysine site: K56) (UniProt P17844),2.69 (inactive)
5,UniProt P62269 (lysine site: K47),1.41 (active)
6,CRIM1 (lysine site: K176) (UniProt Q9NZV1),2.01 (inactive)
7,SRP14 (lysine site: K55) (UniProt P37108),1.02 (active)
8,RPSA (lysine site: K89) (UniProt P08865),4.12 (inactive)
9,ROBO1 (lysine site: K214) (UniProt Q9Y6N7),4.58 (inactive)
10,TNKS1BP1 (lysine site: K1676) (UniProt Q9C0C2),2.22 (inactive)
11,DDX5 (lysine site: K284) (UniProt P17844),0.51 (active)
12,FN1 (lysine site: K486) (UniProt P02751),2.59 (inactive)
13,THRAP3 (lysine site: K346) (UniProt Q9Y2W1),2.43 (inactive)
14,RPL35A (lysine site: K95) (UniProt P18077),3.1 (inactive)
15,UniProt Q99623 (lysine site: K216),2.79 (inactive)
16,ARHGDIA (lysine site: K43) (UniProt P52565),1.51 (active)
17,LMO7 (lysine site: K1455) (UniProt Q8WWI1),1.37 (active)
18,UniProt P09758 (lysine site: K84),5.29 (inactive)
19,SLC44A2 (lysine site: K210) (UniProt Q8IWA5),2.8 (inactive)
20,IGF2R (lysine site: K1285) (UniProt P11717),0.936 (active)

row,Target,lysine labeling ratio R10:1
1,GPC1 (lysine site: K42) (UniProt P35052),2.38 (inactive)
2,UniProt P62249 (lysine site: K130),4.97 (inactive)
3,YBX1 (lysine site: K170) (UniProt P67809),9.44 (inactive)
4,CHCHD3 (lysine site: K89) (UniProt Q9NX63),0.99 (active)
5,ACTN1 (lysine site: K492) (UniProt P12814),0.906 (active)
6,ORMDL3 (lysine site: K79) (UniProt Q8N138),5.16 (inactive)
7,NECTIN3 (lysine site: K249) (UniProt Q9NQS3),5.88 (inactive)
8,UniProt Q15149 (lysine site: K1401),3.7 (inactive)
9,SLC25A5 (lysine site: K245) (UniProt P05141),2.26 (inactive)
10,UniProt P02768 (lysine site: K499),7.98 (inactive)
11,IGF2R (lysine site: K1873) (UniProt P11717),0.826 (active)
12,WDR1 (lysine site: K81) (UniProt O75083),0.967 (active)
13,TGFBI (lysine site: K676) (UniProt Q15582),3.4 (inactive)
14,XRCC6 (lysine site: K317) (UniProt P12956),3.53 (inactive)
15,APOB (lysine site: K1642) (UniProt P04114),2.17 (inactive)
16,ITGB1 (lysine site: K575) (UniProt P05556),3.24 (inactive)
17,FSCN1 (lysine site: K399) (UniProt Q16658),3.81 (inactive)
18,CKB (lysine site: K313) (UniProt P12277),1.31 (active)
19,AHNAK (lysine site: K563) (UniProt Q09666),2.5 (inactive)
20,ECH1 (lysine site: K83) (UniProt Q13011),1.59 (active)
